Experimental data published in PubChem BioAssay AID463173 (ICCB-Longwood Screening Facility, Harvard Medical School, 2010).
In all, about 52,000 compounds went through this assay and about 1,700 (3.3%) were called active. For the sample, actives were picked, then their nearest neighbours and some compounds at random. Unmarked numbers belong to inactive results. Cut-off read from the data, not from the text of the source: active = survival mostly below about 52% (no sharp cut-off); inactive = mostly above about 56%.

system: Wild type; experiment: S. aureus survival, RN4220 and DeltatarO strains – OD600, teichoic acid synthesis inhibitors, primary screen (AID 463173); settings: S. aureus RN4220 wild type/DeltatarO growth, OD600, 18 h, hits give low values, screened at 18.75 µg/mL (by protocol)

Structure (SMILES)	survival
CCSc1nc2sc3c(c2c(=O)n1-c1ccc(C)c(Cl)c1)CCN(C(C)=O)C3	70%
CC1(C)Oc2ccc(C(=O)N3CCCC3)cc2N(CC(=O)N2CCCCC2)C1=O	101%
Cc1c(Cl)ccc2sc(N3CCN(C(=O)CS(=O)(=O)c4ccccc4)CC3)nc12	124%
CCn1cc2nc(SCc3cccc(C(F)(F)F)c3)n(Cc3ccc(Cl)cc3)c(=O)c2n1	146%
CCOc1cc(C(=O)Nc2ccc(-c3nnc4n3CCCCC4)cc2)cc(OCC)c1OCC	88%
Cc1cccc(NC(=O)N2CCC(CN3CCCCCC3)CC2)c1C	55%
Cc1ccc(C(=O)N2CCN(c3ccccc3F)CC2)cc1NC(=O)c1nsc2ccccc12	87%
COc1cccc(OC)c1C(=O)Nc1cccc(-c2cn3ccsc3n2)c1	72%
CC(C)c1cc(-c2nc(-c3cccc(Cl)c3)no2)n[nH]1	131%
CCN(Cc1ccccc1)C(=O)Cn1cc(S(=O)(=O)Cc2cccc(Cl)c2)c2ccccc21	75%
COc1cccc(-c2nc(CSCC(=O)NCCc3ccc(Cl)cc3)c(C)o2)c1	-1% (active)
Cc1ccc(CNC(=O)Cn2c(SCC(=O)Nc3ccc(F)cc3)nc3ccccc32)cc1	131%
COCCn1c(C)cc(O)c(C(c2ccccc2)N2CCN(CCO)CC2)c1=O (configuration not stated)	0% (active)
CCCCN(CCCC)C(=O)c1cc2c(=O)n3cccc(C)c3nc2s1	-2% (active)
COc1ccc(-n2c(SCC(=O)Nc3ccc4c(c3)OCO4)nc3c([nH]c4ccccc43)c2=O)cc1	81%
COc1cccc(Nc2sc(C(=O)c3ccc(F)cc3)c(N)c2C(=O)NCc2ccc(Cl)cc2)c1	0% (active)
Cc1cc(C)cc(Nc2ncnc3sc4c(c23)CCCC4)c1	-3% (active)
Cc1nn(-c2ccccc2)c2sc(C(=O)Nc3cccc(O)c3)cc12	43%
Cc1ccc(NC(=O)C(=O)NCC(c2ccc3c(c2)OCO3)N2CCOCC2)cc1C (configuration not stated)	45%

Structure (SMILES)	survival
COc1cc2nc(C3CCC3)n(NC(=O)c3ccccc3C)c(=O)c2cc1OC	115%
CC(C)=NNC(=O)c1nnn(-c2nonc2N)c1CN1CCOCC1	108%
O=C1CC(c2ccccc2)Cc2[nH]c(=O)c(C(=O)Nc3cccc(F)c3)cc21 (configuration not stated)	85%
CCCCNC(=O)c1cccc(-n2c(C)nc3cccnc32)c1	73%
Nc1ncc(S(=O)(=O)Nc2ccc(OC(F)(F)F)cc2)cn1	63%
CCOC(=O)c1ccc(NC(=O)CCn2ccc(C)n2)cc1	110%
CC(=O)NCCNc1nc2c(-c3ccc(C)cc3)nnn2c2ccccc12	82%
Cc1cccc(N2CCN(c3nc4ccccc4c4nnc(C)n34)CC2)c1C	98%
N#CCCSCc1ccc(C(=O)O)o1	107%
Cn1c(=O)n(-c2ccc(F)c(Cl)c2)c(=O)c2sc3ccccc3c21	96%
CCc1ccc(Sc2cc(C(=O)NCCCN3CCC(C)CC3)c3ccccc3n2)cc1	68%
CCOC(=O)Cn1nc(N2CCN(c3ccc(F)cc3)CC2)ccc1=O	73%
N#CSc1cnc(NC2CCCCC2)s1	2% (active)
COc1ccc(C2c3c(n(C)c4ccccc34)C(=O)N2CC(=O)Nc2ccccc2Cl)cc1 (configuration not stated)	135%
Cc1cc(-c2ccc(S(=O)(=O)N3CCN(c4ccc(Cl)cc4)CC3)s2)on1	136%
CCOc1ccc(NC(=O)N(Cc2cn(CC)c3ccccc23)C2CCCCCC2)cc1	0% (active)
CC(=O)N1CCc2cc(S(=O)(=O)C(C)CC(=O)Nc3ccc(Br)c(C)c3)ccc21 (configuration not stated)	-6% (active)
COc1ccc(OC(=O)c2cc(-c3ccc4c(c3)OCCO4)on2)cc1	109%
Cc1cccc(OCc2nc(CC(=O)Nc3ccc(Cl)cc3)cs2)c1	92%

Structure (SMILES)	survival
Cc1ccc(C(=O)/C=C/c2cn(CC(O)CN3CCc4ccccc43)c3ccccc23)cc1 (configuration not stated)	76%
COc1cccc(C(=O)N2CC(C)OC(C)C2)c1 (configuration not stated)	107%
COc1ccc(C(=O)NCCN=C2NS(=O)(=O)c3ccccc32)cc1	108%
CCCCN(CC)C(=O)CSc1nc2n[nH]c(C)c2c(=N)n1-c1cccc(Cl)c1	-1% (active)
CCOc1ccc(NC(=O)CN2CCN(CC(=O)Nc3ccc(N(CC)CC)cc3)CC2)cc1	80%
Cc1oc(-c2ccccc2F)nc1CSCC(=O)N1CCN(c2ccccc2)CC1	62%
COc1ccc(CCn2c(=O)[nH]c3cc(C(=O)N4CCN(c5ccccc5)CC4)ccc3c2=O)cc1OC	102%
COc1ccc(CNC(=O)Cc2c(C)c3cc4c(C)coc4cc3oc2=O)cc1	88%
CCc1cnc2c(c1SCCC(C)C)c(=O)n(C)c(=O)n2C	79%
CCCCOc1ccc(Cn2c(=O)oc3ccccc32)cc1	113%
COc1ccc(Nc2nn(-c3ccc(OC(F)(F)F)cc3)nc2C(C)=O)cc1	95%
c1ccc(CNc2nc3ccccc3c3nc(-c4ccccc4)nn23)cc1	67%
O=C(CSc1nc2c([nH]c3ccccc32)c(=O)n1-c1ccccc1)c1ccccc1	73%
O=C(NCCCO)C(=O)NCC(c1ccc2c(c1)OCO2)N1CCOCC1 (configuration not stated)	10% (active)
COc1ccc(N(C)C(=O)c2cc3c(s2)-c2c(C)cccc2OC3)c(OC)c1	12% (active)
Cc1nn(C(=O)c2cccc([N+](=O)[O-])c2C)c(C)c1S(=O)(=O)N1CCOCC1	64%
Cc1oc2c(C)c3oc(=O)c(CC(=O)N4CCCCC4)c(C)c3cc2c1C	83%
CCS(=O)(=O)c1ncc(Cl)c(C(=O)Nc2ccccc2)n1	70%
Cc1ccc(S(=O)(=O)NCC(c2ccc(N(C)C)cc2)N2CCCC2)cc1 (configuration not stated)	88%
